Among all 68,000 compounds or so, about 2,700 (4%) showed an effect of 50% or more. The sample holds strong results, similar compounds and a random draw of the others, so the mix is not that of the screen.

For this assay, the system named is Plasmodium berghei. The assay is described as follows: Screen against P. berghei liver stage (PbLuc), transformed with Luciferase, at 2uM. Format: functional, HepG2. As to conditions: tested at 2 uM.
In the case of `CS(=O)(=O)c1cccc(OCC(=O)N2CCCC2c2ccc[nH]2)c1` (stereo not given), the INHIBITION is recorded as 9.27%.
`O=C(NCC1CCC2(CCNCC2)O1)C1CC1` (stereo not given): the INHIBITION was 24.36%.
The result for `c1ccc(-c2cccc(-c3ccn(CCN4CCCCC4)n3)c2)nc1` reads 63.1%; that for `COc1ccc(C(=O)N2CCC(Nc3cccnn3)CC2)c(F)c1`, -33.22%; that for `O=C(NCc1nnc2n1CCCCC2)N1CCC2(CCCCC2)C1`, 55.36%.
With `CCN1CCCC1CNC(=O)c1cc(COc2cccc(F)c2)[nH]n1` (stereo not given), the INHIBITION was 21.67%.
Under `CN(C)C(CNCc1nc(-c2ccsc2)no1)c1ccco1` (stereo not given) stands 11.18%; under `CC(C)c1cc(C(=O)NCCN2CCCS2(=O)=O)n[nH]1`, -61.61%.
`N#CCCN(CCC#N)C(=O)c1ccc(OCC2CC2)cc1`: the INHIBITION is 5.98%.
The result for `c1cc(CN2CCC3(CCOCC3COCC3CC3)CC2)ccn1` (stereo not given) reads 50.17%; that for `CC(C)=CCN1CC2(CCN(Cc3ncc[nH]3)CC2)CC1=O`, 20.34%; that for `Cc1cnn(CCNCc2nc(CNC(=O)c3ccccc3)no2)c1`, 47.23%.
For `Fc1ccccc1C1(CNC2CCOC3(CCOCC3)C2)CCCC1` (stereo not given), the INHIBITION was -27.61%.
The result for `CC(=O)N1CC2(CCN(C(=O)c3cccc4[nH]ccc34)CC2)C1` reads 3%; that for `CN(C)c1cc(C(=O)N2CCCCC2CNS(C)(=O)=O)ccn1` (stereo not given), 53.11%.
For `COc1cn(-c2ccccc2)nc1C(=O)NCCCN1CCCC(C)C1` (stereo not given), the INHIBITION was determined as 20.11%.
The result for `Cc1cnc(C)c(N2CCN(CC3CCCO3)CC2)n1` (stereo not given) reads -18.84%; that for `CCNC(=O)[C@@H]1CCCN1[C@@H](C(=O)NC)C1CC1`, 54.01%; that for `CC(=O)N1CCS(=O)(=O)[C@@H]2CCN(S(=O)(=O)CC(C)C)CC[C@@H]21`, -12.76%.
The result for `CC(C)NC(=O)N1C[C@@H]2C[C@H](C(=O)N3CCCC3)[C@H](C1)O2` reads -17.24%.
As for `CN1CCc2[nH]cnc2C12CCN(C(=O)c1noc3c1CCCC3)CC2`, the INHIBITION is on record as -15.03%.
The result for `Cc1ccccc1C(CC(=O)NCc1nnc(N)s1)c1ccccc1` (stereo not given) reads 9.13%; that for `CN1[C@@H](C(=O)NCC2CC2)C[C@H]2CN(Cc3cccc(C#N)c3)C[C@H]21`, 36.99%; that for `COc1ncccc1C1CC(=O)NCc2nc3ccccn3c21` (stereo not given), 29.41%.
Under `COc1ccc(NC(C)=O)cc1OCc1cccnc1` stands 5.44%; under `Cc1cc(C)c(C)c(OCCCNC(=O)NC(C)c2nncn2C)c1` (stereo not given), 38.97%.
The result for `CN1CCCC2(CC1)CCN(C(=O)CCc1ccccc1O)CC2` reads 48.21%; that for `COc1cccc(-n2c(C)cc(C(=O)NC(C)(C)C(N)=O)c2C)c1`, 50.05%.
For the molecule `Cc1ccc(N2CC3(COCCN(Cc4ccncc4)C3)OCC2=O)s1` (stereo not given), the INHIBITION was -37.34%.
With `CC(CNC(=O)c1ccncc1F)Oc1ccc(F)cc1` (stereo not given), the INHIBITION is recorded as 23.79%.
Consider `Cc1cc2n(n1)CC(CNCc1cc(C)on1)CN2` (stereo not given), for which the INHIBITION was 57%.
The result for `CC(CNC(=O)N1CCSCC1)Cc1cccs1` (stereo not given) reads -49.29%; that for `CC1CN(C(=O)C2(c3ccc(F)cc3F)CCOCC2)CCO1` (stereo not given), 20.14%; that for `Cc1cc(C2CCC2)nc(NCC(C)(C)N2CCCC2)n1`, 7.85%.
For `CCOCC(O)CN1CCN(C(=O)c2cnc3n[nH]c(C)c3c2)CC1` (stereo not given), the INHIBITION came out at 21.89%.
For `Cc1cccc(CN2CC[C@@H]3[C@@H]2CCN3C(=O)c2cnoc2C)n1`, the INHIBITION amounted to -15.6%.
For `CN(Cc1nc2ccccc2[nH]1)C(=O)CN(C)c1ccc(Cl)cn1`, the INHIBITION is 60.71%.
For `Cc1cnn(CC2CCCN2C(=O)c2cccc(-n3ccc(C)n3)c2)c1` (stereo not given), the INHIBITION is listed as 23.42%.
The result for `CN1CCN(Cc2cn3c(n2)CNCC3)CC1` reads 33.11%; that for `Oc1cc(-c2ccccn2)nc(C2CCN(Cc3ccncc3)CC2)n1`, -1.49%.
The result for `FC(F)C(F)(F)COCc1ncnn1-c1ccc2c(c1)OCO2` reads 57.34%; that for `CN(CC(=O)N1CCC(N(C)c2ccccc2)CC1)c1cnccn1`, -35.47%.
Consider `COCCN1CCCC(O)(CN2CCN(Cc3ccncc3)CC2)C1=O` (stereo not given), for which the INHIBITION amounted to 15.73%.
Under `Cc1cccc(CN2C[C@@H]3COC[C@]3(CNC(=O)c3ccccc3)C2)n1` stands 59.04%; under `CCn1nc(C)c2ncnc(N(C)Cc3ccco3)c21`, 46.92%.
In the case of `CCC1CCCCN1Cc1nc2c(cnn2C)c(=O)[nH]1` (stereo not given), the INHIBITION is recorded as -31.57%.
In the case of `CCc1nc(NC(=O)NCCc2cccc(C)n2)nn1C`, the INHIBITION is recorded as 21.14%.
Under `O=C(c1ccco1)N1C[C@@H]2OCCN(c3ncccn3)[C@@H]2C1` stands 41.73%.
The result for `CC(C)NC(=O)N1CCc2onc(C(=O)NCCN(C)C)c2C1` reads 42.62%; that for `COC(=O)CNC(=O)c1scnc1C`, -7.24%.
On to `O=C(NC1CC1)c1cc(NC(=O)N2CCSCC2)ccc1Cl`, for which the INHIBITION is 31.51%.
With `COc1cccc2c1OCC(CNC(=O)Cc1csc(C(C)=O)c1)C2` (stereo not given), the INHIBITION is given as 19.13%.
For the molecule `NCCC(=O)N1CCC2(CC1)CN(C(=O)Cc1ccc(Cl)cc1)CCO2`, the INHIBITION is 10.62%.
Turning to `COCC(=O)N1CCC(C(=O)Nc2ccc(C(C)=O)cc2)CC1`, the INHIBITION is 10.64%.
Take `Cc1nn(C)c2sc(C(=O)N3CCCC(n4ccnc4C)C3)cc12` (stereo not given): the INHIBITION stood at 51.49%.
Regarding `O=C1CCC(C(=O)N(Cc2ccsc2)CC2CCCO2)=NN1` (stereo not given), the INHIBITION was 50.59%.
As to `Cc1cc(NC(=O)CN2CCn3c(nnc3C3CC3)C2)on1`, the INHIBITION is 17.12%.
For the molecule `c1coc(CN2C[C@@H]3OCCN(CC4CCCO4)[C@@H]3C2)c1` (stereo not given in full), the INHIBITION is -44.46%.
For `Cc1ccc2nc(C3CCCN3Cc3scnc3C)[nH]c2c1` (stereo not given), the INHIBITION is recorded as 47.23%.
As for `Cc1cccc(C(=O)N2CCCC2c2c(C)n[nH]c2C)c1` (stereo not given), the INHIBITION is 41.84%.
Under `Cn1ccnc1CN1CCc2ncnc(N3CCCC(C#N)C3)c2CC1` (stereo not given) stands 23.64%; under `CNc1oc(-c2cc(S(=O)(=O)N3CCCC3)c(C)o2)nc1C#N`, -49.59%; under `CCN1CC2(CCN(CC3COCCO3)CC2)OC1=O` (stereo not given), 65.1%.
Under `Cc1cc(CN(C)c2nc(-c3ccco3)nc3c2CCN(C)CC3)on1` stands 67.05%; under `O=C(NCCc1cc(N2CCOCC2)nc(NC2CC2)n1)C1CC1`, 38.45%; under `CCCn1nnnc1CN(c1ccc(C)cc1)C(C)C`, 7.67%.
Under `CCc1cnc(CN(C(C)=O)C2CCN(CCS(C)(=O)=O)C2)o1` (stereo not given) stands -9.62%; under `CCC(=O)N1CCCC(C(=O)c2cnn(-c3ccc(F)cc3)c2N)C1` (stereo not given), -4.78%.
For `CSc1ccccc1C(=O)N(C)Cc1nncn1C(C)C`, the INHIBITION is 36.79%.
Under `Cc1nc(NCc2nncn2C2CC2)c2c(CC(C)C)csc2n1` stands 36.86%; under `CC(=O)NCCNC(=O)CN1CCOC(Cn2cccn2)C1` (stereo not given), -21.68%.
As for `CSCC(C)(O)CNS(=O)(=O)c1ccc(F)cc1` (stereo not given), the INHIBITION came to -40%.
On to `O=C(NC1CCN(C(=O)C2CCCCC2)C1)c1ccncc1Cl` (stereo not given), for which the INHIBITION is recorded as -56.84%.
For the molecule `C=C/C=c1\c(=C/C)oc2c(NCc3ccccc3)nc(C)nc12`, the INHIBITION is 51.36%.
As to `CCn1cc(NC(=O)C(C)n2ncc(Cl)c2C)c(C(=O)NC)n1` (stereo not given), the INHIBITION was -28.77%.
Under `CCOCc1ccccc1NC(=O)NCC(c1cnn(C)c1)N(C)C` (stereo not given) stands 18.54%; under `CC(C)C(=O)N1CC2(CCN(CC(C)(C)C)CC2)C1`, 50.72%; under `Cc1cc(N(C)C)nc(C2(C)CCCN2C(=O)c2cncnc2C)n1` (stereo not given), 14.05%.
Take `C1CCCN(c2nc(C3CC3)no2)CC1`: the INHIBITION is given as 28.02%.
The result for `CNc1cc2c(nn1)CCN(C(=O)c1cc(C)n(C3CC3)c1C)C2` reads 26.06%.
For the molecule `COc1ccc(CNCC2CCN(CC(C)O)CC2)c2ccccc12` (stereo not given), the INHIBITION is given as 7.54%.
Under `c1cncc(C2COC3(CCN(Cc4ccsc4)CC3)C2)c1` (stereo not given) stands 32.85%; under `Cn1cc(NS(=O)(=O)c2ccc(C(F)(F)F)cc2)ccc1=O`, 21.83%; under `Clc1ccccc1-c1nnc(CNCCn2cccn2)o1`, 49.35%.
Under `COc1cc2c(cc1-c1nc3c(cnn3C)[nH]1)OCO2` stands 21.97%; under `CS(=O)(=O)N[C@@H]1CCO[C@]2(CCN(C(=O)c3cnccn3)C2)C1`, 9.14%; under `COc1ccc(CN2C[C@H]3CCC[C@@H](CN(C)C4CC4)[C@H]3C2)cn1`, 0.42%.
On to `CCC1(CO)CCN(C(=O)c2cc(COc3ccccc3F)[nH]n2)CC1`, for which the INHIBITION worked out at -64.06%.
Under `CN(C)C(=O)c1ccccc1NC(=O)N[C@@H]1c2ccccc2C[C@@H]1O` stands 42.32%; under `Cc1cc(C)c(C(=O)N2CCCC(O)(CN3CCCC3)C2)cc1C` (stereo not given), 79.79%; under `O=C(C1CCCOC1)N1CCCCc2ccccc21` (stereo not given), 16.09%.
For the molecule `CNC(=O)CS(=O)(=O)Cc1ccc(OC)c(F)c1`, the INHIBITION came out at 69.67%.
Turning to `CCN(CC)C1(Cc2cc(COC)on2)COC1`, the INHIBITION came to 52.36%.
Consider `CCc1ccc2c(c1)C(CCNC(=O)CSC(F)(F)F)C(=O)N2` (stereo not given), for which the INHIBITION came out at 26.51%.
As to `CC(C)(C)CC(=O)N1C[C@@H]2C[C@@H]1CN2`, the INHIBITION amounted to 74.88%.
Regarding `CN1CCCC(c2cccc(-c3cccc(C(F)(F)F)c3)n2)C1` (stereo not given), the INHIBITION is given as 38.64%.
On to `CCC(=O)c1ccc(OCC(=O)NC(C)c2nnc(C)[nH]2)cc1` (stereo not given), for which the INHIBITION is -20.29%.
Under `CCc1ncc2c(n1)CN(CC(=O)Nc1nncs1)CC2` stands 21.12%; under `CCc1nccn1-c1cncc(C2CCCN2Cc2cccnc2)n1` (stereo not given), 18.91%.
On to `FC(F)(F)c1ccc2nc([C@H]3CCN(C4CCOCC4)C3)[nH]c2c1`, for which the INHIBITION is 54.16%.
Regarding `COc1ccc(-c2csc(-c3cccc(C(=O)O)c3)n2)cc1OC`, the INHIBITION is on record as -60.47%.
Take `Cc1nn(C)cc1C(=O)N1CCCN(C2Cc3ccccc3C2)CC1`: the INHIBITION is recorded as 19.12%.
Turning to `COc1ccc(C2=CCN(C(=O)C3CCN(C)C(=O)C3)CC2)cc1` (stereo not given), the INHIBITION was 17.39%.
For the molecule `Cc1nnc2ccc(OCCNS(C)(=O)=O)nn12`, the INHIBITION came to -26.08%.
Under `O=C(c1nn(-c2ccccc2F)cc1O)N1CCCCC1` stands -10.64%.
